What all share (conditions): concentration: 10 µM; 24 h
The test system of test [1] is HCC1569. In words: cell number relative to DMSO (% of DMSO); higher = more cells (less growth inhibition / toxicity). In a few lines: (§1)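 Using 384-well plates with 800 cells per well in RPMI plus 10% FBS, HCC1569 and TDF cells were exposed to compounds at 10 µM, in triplicate, for 24 h at 37 °C. Imaging of six fields per well at ×10 followed H1.0 and DAPI staining. The reported quantity, H1.0 nuclear intensity or cell number, is a median of replicates given as percent of the plate control, and HCC1569 values were smoothed for positional effects.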

The test system of test [2] is TDF. The test is described as above. In a few lines: as §1
The test system of test [3] is HCC1569. Kind of test: H1.0 immunofluorescence intensity relative to DMSO (% of DMSO); higher = stronger H1.0 induction, active = 140 or more. In a few lines: as §1
Test [4] deals with TDF. Kind of test: H1.0 immunofluorescence intensity relative to DMSO (% of DMSO); higher = stronger H1.0 induction, active = 120 or more. In a few lines:
as §1

Cell number and H1.0 immunofluorescence intensity data for 17 compounds are collected here from the supplement of paper PMC7156485.
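For H1.0 immunofluorescence intensity relative to DMSO in this document: TDF is a line of transformed human dermal fibroblasts of mesenchymal origin.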
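For cell number relative to DMSO in this document: TDF denotes transformed human dermal fibroblasts of mesenchymal origin.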

`COc1ccc2c(c[n+](C)c3c4cc5c(cc4ccc23)OCO5)c1OC.[Cl-]` [Chelerythrine chloride]: the cell number is 55.4 with HCC1569 [1] and 0.93 in the test with TDF [2]. Besides, the H1.0 immunofluorescence intensity with HCC1569 [3] is 157 (active).

For `C#CCNC(C)Cc1ccccc1.Cl` (stereo not drawn) [R-(-)-Desmethyldeprenyl hydrochloride], the cell number was determined as 102 in the test on HCC1569 [1] and 103 in the test on TDF [2]. Besides, the H1.0 immunofluorescence intensity with TDF [4] is 97.2 (inactive); in the test with HCC1569 [3], 90.7 (inactive).

On to `Cc1o[nH]c(=O)c1CC(N)C(=O)O` (racemic), for which the results for the cell number in the test on HCC1569 [1] and in the test with TDF [2] were 103 and 101, respectively. Also, the H1.0 immunofluorescence intensity was 96.3 (inactive) with TDF [4] and 87.9 (inactive) in the test on HCC1569 [3].

Take `c1ccc2c(c1)[nH]c1cnccc12` [Norharmane]: the figures for the cell number in the test on HCC1569 [1] and with TDF [2] were 100 and 106, respectively. Further, the H1.0 immunofluorescence intensity in the test on TDF [4] was 97.6 (inactive); in the test on HCC1569 [3], 92 (inactive).

`Cc1cccc(C)c1NC1=NCCCS1.Cl` [Xylazine hydrochloride]: the values for the cell number with HCC1569 [1] and in the test with TDF [2] were 100 and 118, respectively. Also, the H1.0 immunofluorescence intensity is 99.9 (inactive) in the test on TDF [4] and 111 (inactive) in the test with HCC1569 [3].

Regarding `CC1=CC(=O)C2=C(C)CC(O)C3C(C)C(=O)OC3C12` (centres undefined) [Austricin], the cell number in the test with HCC1569 [1] came to 101; with TDF [2], 97.7. Moreover, the H1.0 immunofluorescence intensity in the test on TDF [4] is 96.7 (inactive); in the test on HCC1569 [3] it was 98.1 (inactive).

In the case of `Nc1ncnc2c1ccn2C1OC(CO)C(O)C1O` (centres undefined) [Tubericidin], the cell number with HCC1569 [1] was found to be 42.7; in the test on TDF [2], 32.3. In addition, the H1.0 immunofluorescence intensity was 118 (inactive) with TDF [4] and 70.1 (inactive) in the test on HCC1569 [3].

As for `CNC(=O)Oc1ccc2c(c1)C1(C)CCN(C)C1N2C.CNC(=O)Oc1ccc2c(c1)C1(C)CCN(C)C1N2C.O=S(=O)(O)O` (centres undefined) [Physostigmine sulfate], the cell number in the test with HCC1569 [1] was found to be 97.1; with TDF [2] it was 102. Further, the H1.0 immunofluorescence intensity is 90.4 (inactive) with TDF [4] and 106 (inactive) in the test with HCC1569 [3].

Turning to `CNCCc1ccc(O)c(O)c1.Cl` [N-Methyldopamine hydrochloride], the figures for the cell number with HCC1569 [1] and in the test with TDF [2] were 105 and 92.2, respectively. Moreover, the H1.0 immunofluorescence intensity in the test on TDF [4] was 95.3 (inactive); in the test on HCC1569 [3], 94 (inactive).

Consider `CS(=O)(=O)O.Cc1c(C(=O)c2cccc3ccccc23)c2cccc3c2n1C(CN1CCOCC1)CO3` (stereo not drawn) [( R)-(+)-WIN 55,212-2 mesylate], for which the values for the cell number with HCC1569 [1] and in the test with TDF [2] were 72.8 and 53.4, respectively. Also, the figures for the H1.0 immunofluorescence intensity in the test with TDF [4] and in the test with HCC1569 [3] were 131 (active) and 209 (active), respectively.

Consider `CNc1ccc2oc(CC3OC4(CCC3C)OC(C(C)C(=O)c3ccc[nH]3)C(C)CC4C)nc2c1C(=O)O` (centres undefined) [Calcimycin], for which the results for the cell number with HCC1569 [1] and in the test with TDF [2] were 43.8 and 23.3, respectively. Besides, the figures for the H1.0 immunofluorescence intensity in the test on TDF [4] and with HCC1569 [3] were 180 (active) and 128 (inactive), respectively.

Regarding `CN1CCN(c2ccc3ccccc3n2)CC1.O=C(O)C=CC(=O)O.O=C(O)C=CC(=O)O` [Quipazine, N-methyl-, dimaleate], the cell number with HCC1569 [1] stood at 102; in the test on TDF [2], 104. The H1.0 immunofluorescence intensity was 93 (inactive) in the test with TDF [4] and 89.8 (inactive) in the test on HCC1569 [3].

On to `CN(C)C(=O)Oc1cc(OC(=O)N(C)C)cc(C(O)CNC(C)(C)C)c1` (centres undefined) [Bambuterol], for which the figures for the cell number in the test on HCC1569 [1] and in the test with TDF [2] were 101 and 112, respectively. The H1.0 immunofluorescence intensity in the test with TDF [4] was 93.5 (inactive); in the test with HCC1569 [3] it was 106 (inactive).

`Clc1ccc(C(c2ccc(Cl)cc2)n2cc[n+](CC(OCc3ccc(Cl)cc3Cl)c3ccc(Cl)cc3Cl)c2)cc1.[Cl-]` (centres undefined) [Calmidazolium chloride]: the cell number in the test on HCC1569 [1] came to 17.8; with TDF [2], 0.84. In addition, the H1.0 immunofluorescence intensity in the test on HCC1569 [3] was 95.3 (inactive).

Regarding `CN1C2CCC1CC(OC(=O)C(CO)c1ccccc1)C2.CN1C2CCC1CC(OC(=O)C(CO)c1ccccc1)C2.O=S(=O)(O)O` (centres undefined) [Atropine sulfate], the results for the H1.0 immunofluorescence intensity in the test with TDF [4] and with HCC1569 [3] were 91.7 (inactive) and 88.9 (inactive), respectively.

For the compound `C[N+]1(C)C2CCC1CC(OC(=O)C(CO)c1ccccc1)C2.[Br-]` (centres undefined) [Atropine methyl bromide], the cell number in the test on HCC1569 [1] amounted to 102; in the test with TDF [2] it was 105. In addition, the H1.0 immunofluorescence intensity in the test on TDF [4] was 91.2 (inactive); in the test with HCC1569 [3], 93.9 (inactive).

Turning to `CC12CCC3C(CCC4=C(O)C(=O)CCC43C)C1CCC2=O` (centres undefined) [4-Androsten-4-ol-3,17-dione], the cell number in the test on HCC1569 [1] turned out to be 102; in the test on TDF [2], 96.7. Further, the H1.0 immunofluorescence intensity in the test on TDF [4] was 93.4 (inactive); in the test on HCC1569 [3] it was 89.7 (inactive).
